Test results reported in the supplement of paper PMC10849652.
About 7,900 targets were measured; listed, in parts, are those with a hit and a random draw of the rest. About 0.6% of all pairs of compound and target were hits.

Experiments:
Assay in all cases: log2 fold change, soluble protein after heating vs DMSO (PISA); higher = thermal stabilisation; K562 cells, 10 uM, 30 min; active = over 0.2 and 3.5 SD of the protein, either way, in both replicates (recomputed)
[1] = compound: CS(=O)(=O)c1ccc(-c2cnc(N)c(C(=O)Nc3ccccc3)n2)cc1
Method in brief: (§1)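 Quantification of soluble protein used TMTpro 16plex LC-MS/MS, with channel sums equalised. Samples were the supernatant after 21,000xg for 90 min of pooled aliquots from K562 cells (2×10^6 cells/mL) treated with 10 μM compound for 30 min, heated for 3 min over 48°C-58°C, and extracted in PBS with 0.5% NP-40 at 4°C. Values, from duplicates, describe thermal stability against control samples on a log2 fold-change scale.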

crizotinib = compound: C[C@@H](Oc1cc(-c2cnn(C3CCNCC3)c2)cnc1N)c1c(Cl)ccc(F)c1Cl [crizotinib]
Method in brief: as §1

[2] = compound: C[C@@H]1COCCN1C2=NC(=NC(=C2)C3(CC3)S(=O)(=O)C)C4=C5C=CNC5=CC=C4
Method in brief: as §1

[3] = compound: C[C@H](C1=CC=C(C=C1)C(=O)NC2=C3C=CNC3=NC=C2)N
Method in brief: as §1

duvelisib = compound: C[C@H](Nc1ncnc2nc[nH]c12)c1cc2cccc(Cl)c2c(=O)n1-c1ccccc1 [duvelisib]
Method in brief: as §1

gandotinib = compound: Cc1cc(Nc2cc(CN3CCOCC3)c3nc(C)c(Cc4ccc(Cl)cc4F)n3n2)n[nH]1 [gandotinib]
Method in brief: as §1

tozasertib = compound: Cc1cc(Nc2cc(N3CCN(C)CC3)nc(Sc3ccc(NC(=O)C4CC4)cc3)n2)n[nH]1 [tozasertib]
Method in brief: as §1

[4] = compound: Cc1cc(SCc2sc(-c3ccc(C(F)(F)F)cc3)nc2C)ccc1OCC(=O)O
Method in brief: as §1

doramapimod = compound: Cc1ccc(-n2nc(C(C)(C)C)cc2NC(=O)Nc2ccc(OCCN3CCOCC3)c3ccccc23)cc1 [doramapimod]
Method in brief: as §1

ispinesib = compound: Cc1ccc(C(=O)N(CCCN)[C@@H](c2nc3cc(Cl)ccc3c(=O)n2Cc2ccccc2)C(C)C)cc1 [ispinesib]
Method in brief: as §1

Measured: log2 fold change

NEU1 (UniProt Q99519)
inactive: [1] -0.005 | [2] -0.15 | [3] 0.029 | duvelisib 0.06 | gandotinib -0.056 | tozasertib -0.015 | [4] -0.008 | doramapimod 0.155
active: crizotinib -0.365 | ispinesib -0.319

NOP53 (UniProt Q9NZM5)
inactive: [1] -0.116 | crizotinib 0.029 | [2] -0.019 | [3] 0.638 | duvelisib -0.335 | gandotinib 0.377 | tozasertib 0.147 | [4] -0.027 | doramapimod 0.277 | ispinesib 0.015

NFX1 (UniProt Q12986)
UniProt Q12986, sequence (Q12986 whole entry, looked up): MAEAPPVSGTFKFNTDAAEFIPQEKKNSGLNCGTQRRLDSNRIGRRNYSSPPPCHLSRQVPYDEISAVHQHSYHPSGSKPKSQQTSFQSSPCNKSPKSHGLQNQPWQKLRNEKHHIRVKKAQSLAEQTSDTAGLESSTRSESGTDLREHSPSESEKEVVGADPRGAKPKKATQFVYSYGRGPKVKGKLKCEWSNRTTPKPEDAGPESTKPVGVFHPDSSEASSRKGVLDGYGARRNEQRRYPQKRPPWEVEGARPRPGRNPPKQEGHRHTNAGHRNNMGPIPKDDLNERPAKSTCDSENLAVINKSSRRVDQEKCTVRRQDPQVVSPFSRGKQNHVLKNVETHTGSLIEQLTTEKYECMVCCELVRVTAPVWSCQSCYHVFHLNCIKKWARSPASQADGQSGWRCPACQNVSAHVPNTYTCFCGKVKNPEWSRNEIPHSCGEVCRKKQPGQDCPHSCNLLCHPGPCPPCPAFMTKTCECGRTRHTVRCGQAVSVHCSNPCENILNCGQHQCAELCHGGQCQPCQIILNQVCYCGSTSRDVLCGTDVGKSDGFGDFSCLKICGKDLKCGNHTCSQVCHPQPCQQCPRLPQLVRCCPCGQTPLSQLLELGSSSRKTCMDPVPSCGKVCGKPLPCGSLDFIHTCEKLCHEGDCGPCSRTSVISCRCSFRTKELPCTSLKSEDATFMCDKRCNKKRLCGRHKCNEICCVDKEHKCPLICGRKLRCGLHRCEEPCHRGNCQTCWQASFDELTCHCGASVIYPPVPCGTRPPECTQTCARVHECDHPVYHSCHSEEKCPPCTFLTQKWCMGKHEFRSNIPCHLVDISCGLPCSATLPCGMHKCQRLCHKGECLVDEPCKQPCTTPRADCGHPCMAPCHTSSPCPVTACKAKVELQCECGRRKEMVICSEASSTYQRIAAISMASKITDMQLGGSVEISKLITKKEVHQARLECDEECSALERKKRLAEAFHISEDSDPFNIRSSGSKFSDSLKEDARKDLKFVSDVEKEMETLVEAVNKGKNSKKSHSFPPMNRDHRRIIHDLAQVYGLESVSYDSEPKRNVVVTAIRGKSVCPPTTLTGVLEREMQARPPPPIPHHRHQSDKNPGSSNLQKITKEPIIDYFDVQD
inactive: [1] -0.024 | crizotinib -0.232 | [2] -0.315 | [3] 0.09 | duvelisib 0.172 | gandotinib 0.21 | tozasertib -0.008 | [4] -0.164 | doramapimod 0.293 | ispinesib -0.202

NDUFB7 (UniProt P17568)
UniProt P17568, sequence (P17568 whole entry, looked up): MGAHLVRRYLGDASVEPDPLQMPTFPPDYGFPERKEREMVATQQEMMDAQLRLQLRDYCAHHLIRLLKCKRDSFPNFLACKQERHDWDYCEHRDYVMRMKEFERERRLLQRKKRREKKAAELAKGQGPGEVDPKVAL
inactive: [1] 0.004 | crizotinib 0.001 | [2] 0.03 | [3] -0.094 | duvelisib 0.006 | gandotinib -0.02 | tozasertib -0.018 | [4] -0.041 | doramapimod 0.021 | ispinesib 0.015

MYL12B (UniProt O14950)
UniProt O14950, sequence (O14950 whole entry, looked up): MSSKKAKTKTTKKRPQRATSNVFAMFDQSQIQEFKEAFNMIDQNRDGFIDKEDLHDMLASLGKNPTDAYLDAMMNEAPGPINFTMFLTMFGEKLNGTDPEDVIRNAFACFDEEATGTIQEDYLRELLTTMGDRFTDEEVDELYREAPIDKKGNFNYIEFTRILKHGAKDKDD
inactive: [1] -0.016 | crizotinib -0.004 | [2] 0.019 | duvelisib 0.088 | gandotinib 0.058 | tozasertib 0.005 | [4] -0.003 | doramapimod 0.025 | ispinesib 0.097
active: [3] -0.32

NDUFA12 (UniProt Q9UI09)
UniProt Q9UI09, sequence (Q9UI09 whole entry, looked up): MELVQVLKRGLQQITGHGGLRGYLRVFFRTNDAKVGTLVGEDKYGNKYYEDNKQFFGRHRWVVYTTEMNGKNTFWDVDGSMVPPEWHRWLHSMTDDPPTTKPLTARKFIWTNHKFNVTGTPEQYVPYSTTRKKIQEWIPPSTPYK
active: ispinesib -0.385
inactive: [1] 0.107 | crizotinib -0.033 | [2] 0.025 | [3] 0.015 | duvelisib 0.033 | gandotinib -0.206 | tozasertib -0.048 | [4] 0.115 | doramapimod 0.03

MRPS15 (UniProt P82914)
active: ispinesib -0.318
inactive: [1] 0.09 | crizotinib -0.092 | [2] 0.022 | [3] 0.072 | duvelisib -0.011 | gandotinib -0.053 | tozasertib -0.046 | [4] 0.067 | doramapimod 0.042

OTUD4 (UniProt Q01804)
UniProt Q01804, sequence (Q01804 whole entry, looked up): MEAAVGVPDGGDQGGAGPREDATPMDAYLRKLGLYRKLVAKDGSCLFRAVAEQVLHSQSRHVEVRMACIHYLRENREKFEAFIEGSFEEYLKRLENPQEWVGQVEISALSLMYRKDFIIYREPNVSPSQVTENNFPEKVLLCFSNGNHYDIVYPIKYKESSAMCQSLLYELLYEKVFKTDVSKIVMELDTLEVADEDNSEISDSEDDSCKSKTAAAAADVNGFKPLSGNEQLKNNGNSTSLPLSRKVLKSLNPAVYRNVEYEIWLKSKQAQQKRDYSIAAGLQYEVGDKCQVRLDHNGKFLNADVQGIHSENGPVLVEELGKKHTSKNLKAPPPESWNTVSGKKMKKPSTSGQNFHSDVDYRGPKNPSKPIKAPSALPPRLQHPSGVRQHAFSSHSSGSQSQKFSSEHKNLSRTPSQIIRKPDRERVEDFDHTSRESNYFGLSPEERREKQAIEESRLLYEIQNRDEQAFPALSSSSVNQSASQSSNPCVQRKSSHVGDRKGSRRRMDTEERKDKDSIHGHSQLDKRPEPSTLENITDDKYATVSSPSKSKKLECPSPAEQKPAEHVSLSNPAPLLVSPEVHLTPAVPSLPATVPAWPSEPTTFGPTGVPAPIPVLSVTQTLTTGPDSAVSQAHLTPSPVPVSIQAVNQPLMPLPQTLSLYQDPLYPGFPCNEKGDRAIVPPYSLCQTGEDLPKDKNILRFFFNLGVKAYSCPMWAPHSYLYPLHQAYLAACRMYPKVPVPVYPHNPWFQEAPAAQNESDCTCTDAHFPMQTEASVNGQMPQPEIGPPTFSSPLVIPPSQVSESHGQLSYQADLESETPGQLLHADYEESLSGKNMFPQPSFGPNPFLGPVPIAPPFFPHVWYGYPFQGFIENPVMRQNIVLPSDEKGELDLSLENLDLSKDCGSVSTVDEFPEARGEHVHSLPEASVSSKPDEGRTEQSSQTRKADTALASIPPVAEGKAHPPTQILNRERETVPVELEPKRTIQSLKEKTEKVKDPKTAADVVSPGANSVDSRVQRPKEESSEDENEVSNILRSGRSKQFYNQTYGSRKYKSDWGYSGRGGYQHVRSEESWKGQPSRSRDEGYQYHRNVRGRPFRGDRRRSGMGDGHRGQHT
inactive: [1] 0.018 | crizotinib -0.001 | [2] -0.094 | [3] 0.106 | duvelisib -0.073 | gandotinib 0.059 | tozasertib 0.034 | [4] -0.001 | doramapimod 0.052 | ispinesib -0.034

MKRN2 (UniProt Q9H000)
UniProt Q9H000, sequence (Q9H000 whole entry, looked up): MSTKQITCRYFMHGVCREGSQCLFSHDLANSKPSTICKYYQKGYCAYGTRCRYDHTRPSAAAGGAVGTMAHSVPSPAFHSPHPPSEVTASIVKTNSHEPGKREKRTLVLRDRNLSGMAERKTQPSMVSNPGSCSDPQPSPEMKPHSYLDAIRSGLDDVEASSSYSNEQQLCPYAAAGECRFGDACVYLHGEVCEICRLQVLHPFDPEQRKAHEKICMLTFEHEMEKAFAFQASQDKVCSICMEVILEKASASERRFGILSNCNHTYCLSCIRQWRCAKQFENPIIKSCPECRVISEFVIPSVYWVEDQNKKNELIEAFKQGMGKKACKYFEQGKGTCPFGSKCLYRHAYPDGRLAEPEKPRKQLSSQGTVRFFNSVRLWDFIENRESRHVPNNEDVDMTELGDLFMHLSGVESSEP
inactive: [1] -0.035 | crizotinib -0.094 | [2] -0.077 | [3] 0.117 | duvelisib -0.111 | gandotinib 0.221 | tozasertib 0.085 | [4] 0.076 | doramapimod -0.005 | ispinesib -0.161

NANS (UniProt Q9NR45)
UniProt Q9NR45, sequence (Q9NR45 whole entry, looked up): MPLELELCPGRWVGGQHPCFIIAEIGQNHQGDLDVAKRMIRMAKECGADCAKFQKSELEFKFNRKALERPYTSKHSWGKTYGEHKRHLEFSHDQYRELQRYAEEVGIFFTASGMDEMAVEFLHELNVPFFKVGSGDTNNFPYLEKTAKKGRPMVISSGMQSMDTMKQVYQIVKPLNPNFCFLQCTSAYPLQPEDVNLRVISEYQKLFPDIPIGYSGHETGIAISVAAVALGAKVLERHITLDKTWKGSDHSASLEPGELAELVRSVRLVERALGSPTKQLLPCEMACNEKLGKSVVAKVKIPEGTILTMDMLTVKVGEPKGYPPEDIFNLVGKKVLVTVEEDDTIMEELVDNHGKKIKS
inactive: [1] -0.074 | crizotinib 0.026 | [2] 0.052 | [3] -0.098 | duvelisib 0.02 | gandotinib -0.03 | tozasertib 0.043 | [4] 0.001 | doramapimod -0.006 | ispinesib 0.074

NA, A0A0B4J2A0
inactive: [1] -0.087 | crizotinib -0.18 | [2] 0.093 | [3] 0.06 | duvelisib 0.071 | gandotinib -0.087 | tozasertib -0.061 | [4] 0.061 | doramapimod -0.049 | ispinesib -0.121

NOL11 (UniProt Q9H8H0)
inactive: [1] -0.036 | crizotinib 0.084 | [2] -0.017 | [3] -0.041 | duvelisib 0.073 | gandotinib -0.061 | tozasertib -0.01 | [4] -0.015 | doramapimod -0.005 | ispinesib 0.097

NIBAN1 (UniProt Q9BZQ8)
UniProt Q9BZQ8, sequence (Q9BZQ8 whole entry, looked up): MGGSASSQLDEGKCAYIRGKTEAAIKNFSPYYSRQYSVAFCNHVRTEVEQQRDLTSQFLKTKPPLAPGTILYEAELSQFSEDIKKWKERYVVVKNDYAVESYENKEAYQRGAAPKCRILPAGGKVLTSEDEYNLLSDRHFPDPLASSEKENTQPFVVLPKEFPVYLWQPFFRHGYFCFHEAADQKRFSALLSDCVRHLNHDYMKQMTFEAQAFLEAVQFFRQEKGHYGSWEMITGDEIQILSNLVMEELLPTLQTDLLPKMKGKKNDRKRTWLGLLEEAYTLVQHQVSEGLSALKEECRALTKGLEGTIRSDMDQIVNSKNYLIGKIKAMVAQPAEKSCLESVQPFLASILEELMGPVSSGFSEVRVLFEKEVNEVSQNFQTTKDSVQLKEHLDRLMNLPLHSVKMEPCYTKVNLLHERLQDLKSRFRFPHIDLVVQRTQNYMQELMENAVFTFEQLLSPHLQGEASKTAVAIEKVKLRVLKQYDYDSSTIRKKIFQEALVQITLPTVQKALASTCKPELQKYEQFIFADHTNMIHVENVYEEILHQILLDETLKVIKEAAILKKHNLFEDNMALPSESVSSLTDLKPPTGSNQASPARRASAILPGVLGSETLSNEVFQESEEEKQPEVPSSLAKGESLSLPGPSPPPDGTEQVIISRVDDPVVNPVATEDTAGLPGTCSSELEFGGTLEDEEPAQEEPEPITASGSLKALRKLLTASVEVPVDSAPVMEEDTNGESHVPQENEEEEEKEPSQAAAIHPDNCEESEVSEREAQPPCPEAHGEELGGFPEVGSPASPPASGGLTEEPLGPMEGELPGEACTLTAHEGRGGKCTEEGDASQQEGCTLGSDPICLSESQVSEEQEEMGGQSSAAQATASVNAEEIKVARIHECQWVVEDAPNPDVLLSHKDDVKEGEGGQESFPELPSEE
inactive: [1] 0.02 | crizotinib -0.296 | [2] 0.014 | [3] 0.097 | duvelisib 0.017 | gandotinib -0.143 | tozasertib -0.003 | [4] 0.116 | doramapimod 0.001 | ispinesib -0.148

NOP56 (UniProt O00567)
UniProt O00567, sequence (O00567 whole entry, looked up): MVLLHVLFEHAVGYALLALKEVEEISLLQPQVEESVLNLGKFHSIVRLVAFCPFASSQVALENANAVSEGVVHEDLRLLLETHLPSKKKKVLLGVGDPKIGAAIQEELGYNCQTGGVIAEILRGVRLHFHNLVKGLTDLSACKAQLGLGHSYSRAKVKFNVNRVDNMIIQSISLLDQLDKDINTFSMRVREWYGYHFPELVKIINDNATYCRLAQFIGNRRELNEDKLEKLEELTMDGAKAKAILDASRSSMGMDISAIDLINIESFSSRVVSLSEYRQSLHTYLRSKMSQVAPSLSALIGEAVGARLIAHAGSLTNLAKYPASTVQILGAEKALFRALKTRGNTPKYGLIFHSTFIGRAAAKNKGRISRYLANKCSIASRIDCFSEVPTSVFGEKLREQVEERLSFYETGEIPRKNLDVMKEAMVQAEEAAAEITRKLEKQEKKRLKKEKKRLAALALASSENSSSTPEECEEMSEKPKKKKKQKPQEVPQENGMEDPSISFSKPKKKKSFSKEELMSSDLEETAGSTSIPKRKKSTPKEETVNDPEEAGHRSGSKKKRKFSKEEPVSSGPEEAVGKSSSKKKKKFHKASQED
inactive: [1] -0.101 | crizotinib -0.103 | [2] -0.338 | [3] 0.285 | duvelisib -0.022 | gandotinib 0.064 | tozasertib -0.043 | [4] 0 | doramapimod 0.178 | ispinesib 0.162
